# NALP1 yeast inh: blocks the NALP1 inflammasome reconstituted in yeast | S. cerevisiae NALP1/ASC/caspase-1 growth, X-gal OD620, 72 h | inhibition, % at 10 µM | actives 0.61% (n = 280,000); in the data active means inhibition mostly above about 24%, no sharp cut-off; inactive means mostly below about 32%
# SKKanGAS inh: blocks kanamycin growth of S. pyogenes SKKanGAS strain; BacTiter-Glo, 6 h; inhibition, % at 7.5 µM; actives 1.3% (n = 300,000); AID 1662;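 active means mean replicate score, as percent of positive control median, at least 50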;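 further: strain carries kanamycin resistance gene driven by streptokinase promoter and grows in 40 µg/ml kanamycin; loss of luminescence reflects streptokinase promoter inhibition or plain growth inhibition; 0% = median of DMSO wells and 100% = positive control at its reference dose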
# NALP3 yeast inh: NALP3 inhibition in yeast; Yeast reconstituted NLRP3/ASC/caspase-1, beta-gal luminescence, 24 h; actives 0.39% (n = 330,000); inhibition, % at 10 µM;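 active means inhibition of 50% or more; inactive means inhibition below 50%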;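 further: plate controls were induced DMSO wells for no effect and uninduced yeast grown without galactose for full effect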
# tim23-1 inh: growth inhibitors of tim23-1 mutant yeast | S. cerevisiae tim23-1 growth, BacTiter-Glo luminescence, 24 h | inhibition, % at 20 µM | actives 1.3% (n = 330,000);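 active means growth inhibition of the mutant yeast at or above 50%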;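 further: temperature-sensitive mutant grown at 25 °C; plate controls were DMSO-treated mutant yeast for no effect and medium wells lacking yeast for full effect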
# TIM10 inh: growth inhibitors of TIM10 yeast strain; S. cerevisiae TIM10 strain growth, BacTiter-Glo luminescence, 24 h; inhibition, % at 10 µM; actives 1.4% (n = 330,000);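 active means inhibition of 40% or more at the single tested concentration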;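 further: wild-type TIM10 isogenic control strain grown at permissive 25 °C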
# tim10-1 inh: inhibits growth of tim10-1 mutant yeast. S. cerevisiae tim10-1 ts strain growth, BacTiter-Glo, 24 h. inhibition, % at 20 µM. actives 2.2% (n = 330,000). AID 463190;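 active means inhibition of at least 40%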;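 further: mutant grown at 25 °C; 0% = DMSO wells with yeast and 100% = wells holding no yeast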
# tim10-1 confirm: tim10-1 yeast growth inhibition, confirmed; actives 56% (n = 7,400); inhibition, % at 20 µM; S. cerevisiae tim10-1 ts strain growth, BacTiter-Glo, 24 h; AID 463213; shares compounds with tim10-1 inh;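 active means inhibition of yeast growth at or above a set limit in either of two repeat tests at 20 µM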;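 further: tim10-1 mutant grown at permissive 25 °C to find synthetic lethal compounds; 0% = DMSO yeast wells and 100% = medium wells without yeast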
# Active calls of the source: *; . = no result given. An excerpt weighted towards active compounds, which were near 4.9% of everything screened.
SMILES,NALP1 yeast inh,SKKanGAS inh,NALP3 yeast inh,tim23-1 inh,TIM10 inh,tim10-1 inh,tim10-1 confirm
CC(=O)/C(N=Nc1cccc(C(F)(F)F)c1)=C(\C)O,29,-17,-10,9,-10,9,.
CCOc1cc2[nH]c(=S)n(CCCC(=O)NCc3ccccn3)c(=O)c2cc1OCC,-38,6,23,3,-7,5,.
Cc1ccccc1NS(=O)(=O)c1cc2c(cc1C)N(C)CCO2,-18,0,6,33,16,19,.
O=C1C2C3C=CC(CO)(O3)C2C(=O)N1c1ccc(-c2ccccc2)cc1 (stereo not given),29,-3,26,43,38,95*,97*
CC(C)(C)c1cc(CP(=O)(c2ccccc2)c2ccccc2)cc(C(C)(C)C)c1O,15,26,21,43,14,38,.
CC1(C)Cc2ccccc2/C(=C/C(=O)N2CCCCCC2)N1,-1,-9,-8,32,37,42*,40*
COc1cc(CN2CCC(n3nccc3NC(=O)c3ccc4c(c3)OCO4)CC2)ccc1O,23,22,5,15,12,7,.
Oc1ccc(-c2nccc(-c3ccc(Cl)cc3)n2)cc1,-14,-4,-10,49,36,42*,43*
Cn1nc(-c2ccc(Cl)cc2)c2cc(C(=O)NCCN3CCOCC3)sc21,-15,-4,6,42,27,46*,27
COc1ccc(C(OC(=O)c2ccco2)C(=O)NC2CCCCC2)cc1OC (stereo not given),-3,-6,11,3,-2,45*,1
CCOc1cc(/C=N/NC(=O)c2cccc(S(=O)(=O)N3CCCC3)c2)ccc1OCC(=O)N(C)C,.,-7,6,-7,-1,2,.
O=[N+]([O-])c1cc(N=Nc2ccc3ccccc3c2)ccc1O,16,10,.,.,.,.,.
Cc1ccc(NC(=O)N2CCC(C(=O)NCC(C)C)CC2)cc1,-3,-4,-7,-9,-13,-3,.
CN1C(=O)S/C(=C/c2cccnc2)C1=O,39,0,19,21,6,26,.
CCCCc1ccc(/C=C2\C(=O)ON=C2c2ccccc2)s1,21,2,1,21,18,40*,29
O=C(Cn1ncc2c3ccccc3n(Cc3ccccc3)c2c1=O)NCc1ccco1,.,-10,11,-1,0,4,.
Cc1ccc(C(=O)COC(=O)COc2ccccc2[N+](=O)[O-])s1,.,.,5,19,1,9,.
COc1cccc(OCCNS(=O)(=O)c2ccccc2[N+](=O)[O-])c1,.,.,17,25,12,4,.
COc1ccc(C)cc1NC(=S)NNC(=O)c1ccccc1Cl,-15,.,6,23,29,44*,48*
NC(=O)c1ccc(NC(=O)CCN2C(=O)c3ccccc3C2=O)cc1,1,2,-1,8,4,-8,.
O=C(CSc1nc2ccccc2c(=O)n1-c1ccc(F)cc1)Nc1ccc2c(c1)CCC2,30,-1,5,19,21,41*,18
O=C1/C(=C/c2ccc([N+](=O)[O-])cc2)C=C(c2ccccc2)N1c1ccc(O)cc1,17,19,9,1,18,41*,37*
CCOc1ccc(S(=O)(=O)N2CCCC(C(=O)NCc3cccnc3)C2)cc1Cl (stereo not given),6,-4,4,7,-9,13,.
COc1ccc2c(CC(=O)NCCN3C(=O)S/C(=C\c4cccnc4)C3=O)coc2c1,-15,-1,6,30,7,50*,16
Cc1nc(Nc2nc(-c3ccccc3)cc(=O)[nH]2)nc2ccccc12,.,82*,37,10,30,43*,8
SMILES,NALP1 yeast inh,SKKanGAS inh,NALP3 yeast inh,tim23-1 inh,TIM10 inh,tim10-1 inh,tim10-1 confirm
CC(C)CCC1(CCNC(C)c2cccs2)CCOC(C)(C)C1 (stereo not given),.,-1,11,21,-3,-1,.
Nc1ccccc1-c1nnn(CC(=O)Nc2ccc3c(c2)OCCO3)n1,9,-2,14,-1,-13,-52,.
CC(C)OCCCn1c(=S)[nH]c2ccc(N3CCOCC3)cc2c1=O,5,2,7,7,15,45*,6
Cn1nnnc1SCC(=O)N1CCN(S(=O)(=O)c2ccc(Cl)cc2)CC1,-4,-11,14,1,7,7,.
CCN1C(=O)/C(=C/c2c(C)nn(C)c2C)SC1=S,36,-2,14,45,25,55*,44*
COc1ccc(C2(c3ccc(O)cc3O)CC(c3ccccc3Cl)NC(=S)N2)cc1 (stereo not given),-19,6,16,30,2,9,.
O/N=C/c1cccc[n+]1CCCCCC[n+]1ccccc1/C=N/O,9,-2,7,0,-4,-2,.
COc1ccc(Cl)cc1NC(=O)CSc1nnc(COc2ccccc2)n1C,5,-12,11,20,16,46*,17
CCOC(=O)c1ccc(NC(=O)c2cccc3c2C(=O)N(CC2CCCO2)C3)cc1 (stereo not given),19,11,17,36,18,47*,43*
COc1ccc(Cl)cc1C(=O)Nc1ccc2c(c1)OCO2,6,-6,24,38,18,46*,35*
O=C(Nc1ccc2c(c1)OCO2)c1nn(-c2ccccc2)c(=O)c2ccccc12,16,8,13,25,18,44*,17
COC(=O)c1cccc(Nc2cc(C)nc(-c3ccccc3O)n2)c1,24,2,12,35,38,62*,35*
CCN(CC)S(=O)(=O)c1ccc(C(=O)/C=C/c2ccc(-c3ccc([N+](=O)[O-])cc3)o2)cc1,.,10,10,3,7,10,.
C=C1CCC[C@]2(C)C[C@H]3OC(=O)C(CN[C@@H](C)c4ccccc4)[C@H]3CC12 (stereo not given in full),17,4,.,.,.,.,.
O=C(NCCc1ccco1)C(=O)NCC1CCCN1S(=O)(=O)c1ccccc1 (stereo not given),.,-6,32,-5,-5,-14,.
COc1ccc(/C(C)=N/OCC(=O)Nc2nc3ccccc3s2)cc1,53,7,21,43,11,42*,29*
O=C(CSC(=S)N1CCCC1)NCC(=O)Nc1ccccc1Br,.,9,17,11,2,8,.
CCCCCC(=O)Nc1nc(C)c(-c2csc(Nc3ccc(Cl)cc3)n2)s1,-4,17,12,21,28,41*,26
COc1ccc(-c2c[n+]3c4n2CCCCC4=C(c2ccccc2)C3)cc1,12,11,6,37,36,45*,17
CSc1nnc(NC(=O)c2nc(S(=O)(=O)Cc3ccccc3)ncc2Cl)s1,-12,2,12,15,10,14,.
